Measured values: the supplement of paper PMC10849652
Of roughly 7,900 targets only a part is listed; those with a hit were picked by preference. About 0.6% of all pairs of compound and target were hits. Unmarked numbers belong to inactive results.

What was measured:
Experiment in all cases: log2 fold change, soluble protein after heating vs DMSO (PISA); higher = thermal stabilisation; K562 cells, 10 uM, 30 min; active = over 0.2 and 3.5 SD of the protein, either way, in both replicates (recomputed)
saracatinib = compound: CN1CCN(CCOc2cc(OC3CCOCC3)c3c(Nc4c(Cl)ccc5c4OCO5)ncnc3c2)CC1 [saracatinib]
How it was run: (§1)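 Values are thermal stability changes relative to control samples and are taken from duplicates. They are stated as log2 fold changes. Before quantification by TMTpro 16plex LC-MS/MS with equalised channel sums, K562 cells at 2×10^6 cells/mL were treated with 10 μM compound for 30 min, heated in aliquots for 3 min across 48°C-58°C, pooled, extracted in PBS with 0.5% NP-40 at 4°C, and centrifuged at 21,000xg for 90 min to give the soluble supernatant.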

sotrastaurin = compound: CN1CCN(c2nc(C3=C(c4c[nH]c5ccccc45)C(=O)NC3=O)c3ccccc3n2)CC1 [sotrastaurin]
How it was run: as §1

alvocidib = compound: CN1CC[C@H](c2c(O)cc(O)c3c(=O)cc(-c4ccccc4Cl)oc23)[C@H](O)C1 [alvocidib]
How it was run: as §1

Tubastatin A = compound: CN1CCc2c(c3ccccc3n2Cc2ccc(C(=O)NO)cc2)C1 [Tubastatin A]
How it was run: as §1

[1] = compound: CNC(=O)C1=CC=CC=C1NC2=NC(=NC=C2Cl)NC3=C(C=C(C=C3)N4CCOCC4)OC
How it was run: as §1

defactinib = compound: CNC(=O)c1ccc(Nc2ncc(C(F)(F)F)c(NCc3nccnc3N(C)S(C)(=O)=O)n2)cc1 [defactinib]
How it was run: as §1

rucaparib = compound: CNCc1ccc(-c2[nH]c3cc(F)cc4c3c2CCNC4=O)cc1 [rucaparib]
How it was run: as §1

[2] = compound: CNc1nc(-c2ccc3c(N)n[nH]c3c2)cc(N2C[C@@H](C(=O)NC3CCCCC3)CC[C@H]2C)n1
How it was run: as §1

encorafenib = compound: COC(=O)N[C@@H](C)CNc1nccc(-c2cn(C(C)C)nc2-c2cc(Cl)cc(NS(C)(=O)=O)c2F)n1 [encorafenib]
How it was run: as §1

[3] = compound: COC(=O)[C@H](CCSC)NC(=O)C1=C(C=C(C=C1)NC[C@H](CS)N)C2=CC=CC=C2
How it was run: as §1

[4] = compound: COC1=CC=C(C=C1)CN2C=CC3=C2C=C(C=C3)C(=O)NO
How it was run: as §1

filanesib = compound: CON(C)C(=O)N1N=C(c2cc(F)ccc2F)S[C@@]1(CCCN)c1ccccc1 [filanesib]
How it was run: as §1

zotarolimus = compound: CO[C@H]1C[C@@H]2CC[C@@H](C)[C@@](O)(O2)C(=O)C(=O)N2CCCC[C@H]2C(=O)O[C@H]([C@H](C)C[C@@H]2CC[C@H](n3cnnn3)[C@H](OC)C2)CC(=O)[C@H](C)/C=C(\C)[C@@H](O)[C@@H](OC)C(=O)[C@H](C)C[C@H](C)/C=C/C=C/C=C/1C [zotarolimus]
How it was run: as §1

idasanutlin = compound: COc1cc(C(=O)O)ccc1NC(=O)[C@@H]1N[C@@H](CC(C)(C)C)[C@](C#N)(c2ccc(Cl)cc2F)[C@H]1c1cccc(Cl)c1F [idasanutlin]
How it was run: as §1

alisertib = compound: COc1cc(Nc2ncc3c(n2)-c2ccc(Cl)cc2C(c2c(F)cccc2OC)=NC3)ccc1C(=O)O [alisertib]
How it was run: as §1

[5] = compound: COc1cc2nc(-c3cc(F)ccc3O)nc(N[C@@H]3CNC[C@H]3C(C)(C)O)c2cc1OC
How it was run: as §1

gefitinib = compound: COc1cc2ncnc(Nc3ccc(F)c(Cl)c3)c2cc1OCCCN1CCOCC1 [gefitinib]
How it was run: as §1

[6] = compound: COc1cccc2cc(-c3nc([C@H]4CC[C@H](C(=O)O)CC4)n4ncnc(N)c34)[nH]c12
How it was run: as §1

lapatinib = compound: CS(=O)(=O)CCNCc1ccc(-c2ccc3ncnc(Nc4ccc(OCc5cccc(F)c5)c(Cl)c4)c3c2)o1 [lapatinib]
How it was run: as §1

pictilisib = compound: CS(=O)(=O)N1CCN(Cc2cc3nc(-c4cccc5[nH]ncc45)nc(N4CCOCC4)c3s2)CC1 [pictilisib]
How it was run: as §1

VPS53 isoform 4 (UniProt Q5VIR6)
UniProt Q5VIR6, sequence (Q5VIR6 whole entry, looked up): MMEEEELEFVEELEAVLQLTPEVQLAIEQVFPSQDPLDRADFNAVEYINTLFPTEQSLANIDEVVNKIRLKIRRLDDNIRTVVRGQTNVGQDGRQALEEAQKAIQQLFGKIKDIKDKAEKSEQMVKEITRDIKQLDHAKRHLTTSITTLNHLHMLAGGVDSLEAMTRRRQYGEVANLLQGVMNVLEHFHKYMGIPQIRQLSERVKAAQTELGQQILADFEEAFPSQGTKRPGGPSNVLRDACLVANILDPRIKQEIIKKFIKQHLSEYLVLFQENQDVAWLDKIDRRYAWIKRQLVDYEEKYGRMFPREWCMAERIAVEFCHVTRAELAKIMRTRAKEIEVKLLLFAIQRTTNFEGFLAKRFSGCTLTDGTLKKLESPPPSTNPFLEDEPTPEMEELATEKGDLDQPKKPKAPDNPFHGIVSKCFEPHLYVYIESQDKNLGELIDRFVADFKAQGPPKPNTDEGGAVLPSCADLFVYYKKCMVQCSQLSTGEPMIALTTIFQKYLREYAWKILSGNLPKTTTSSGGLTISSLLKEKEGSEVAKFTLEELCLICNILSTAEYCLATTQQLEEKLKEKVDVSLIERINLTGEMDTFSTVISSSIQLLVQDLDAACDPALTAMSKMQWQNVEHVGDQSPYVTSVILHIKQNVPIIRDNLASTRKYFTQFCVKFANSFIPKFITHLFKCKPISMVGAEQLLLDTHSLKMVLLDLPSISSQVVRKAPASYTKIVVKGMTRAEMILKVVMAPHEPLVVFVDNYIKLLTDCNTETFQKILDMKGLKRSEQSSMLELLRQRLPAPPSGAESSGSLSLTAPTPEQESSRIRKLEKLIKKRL
log2 fold change (saracatinib): 0.029
log2 fold change (sotrastaurin): -0.102
log2 fold change (alvocidib): -0.146
log2 fold change (Tubastatin A): 0.017
log2 fold change [1]: -0.009
log2 fold change (defactinib): -0.056
log2 fold change (rucaparib): 0.061
log2 fold change [2]: -0.028
log2 fold change (encorafenib): 0.06
log2 fold change [3]: -0.001
log2 fold change [4]: 0.015
log2 fold change (filanesib): -0.008
log2 fold change (zotarolimus): 0.095
log2 fold change (idasanutlin): -0.048
log2 fold change (alisertib): 0.01
log2 fold change [5]: 0.089
log2 fold change (gefitinib): 0.025
log2 fold change [6]: 0.003
log2 fold change (lapatinib): 0.012
log2 fold change (pictilisib): -0.066

TRAPPC13 isoform 5 (UniProt A5PLN9)
UniProt A5PLN9, sequence (A5PLN9 whole entry, looked up): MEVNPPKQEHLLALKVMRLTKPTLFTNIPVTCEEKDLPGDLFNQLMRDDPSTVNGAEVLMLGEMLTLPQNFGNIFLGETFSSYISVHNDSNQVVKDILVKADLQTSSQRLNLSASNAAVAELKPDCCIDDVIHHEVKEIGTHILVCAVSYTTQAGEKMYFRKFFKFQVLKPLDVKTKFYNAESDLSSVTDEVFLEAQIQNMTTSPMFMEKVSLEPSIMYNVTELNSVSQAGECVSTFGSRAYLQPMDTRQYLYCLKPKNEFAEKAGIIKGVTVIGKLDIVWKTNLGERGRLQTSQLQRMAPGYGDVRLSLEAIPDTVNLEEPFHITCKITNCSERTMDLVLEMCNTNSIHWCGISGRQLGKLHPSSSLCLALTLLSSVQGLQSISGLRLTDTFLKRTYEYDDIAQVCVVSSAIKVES
log2 fold change (saracatinib): 0.045
log2 fold change (sotrastaurin): -0.061
log2 fold change (alvocidib): -0.029
log2 fold change (Tubastatin A): 0.026
log2 fold change [1]: 0.04
log2 fold change (defactinib): -0.051
log2 fold change (rucaparib): 0.072
log2 fold change [2]: -0.045
log2 fold change (encorafenib): 0.217
log2 fold change [3]: -0.099
log2 fold change [4]: 0.094
log2 fold change (filanesib): 0.052
log2 fold change (zotarolimus): 0.045
log2 fold change (idasanutlin): -0.016
log2 fold change (alisertib): -0.123
log2 fold change [5]: 0.009
log2 fold change (gefitinib): 0.005
log2 fold change [6]: -0.046
log2 fold change (lapatinib): 0.116
log2 fold change (pictilisib): 0.015

WDR37 isoform 2 (UniProt Q9Y2I8)
UniProt Q9Y2I8, sequence (Q9Y2I8 whole entry, looked up): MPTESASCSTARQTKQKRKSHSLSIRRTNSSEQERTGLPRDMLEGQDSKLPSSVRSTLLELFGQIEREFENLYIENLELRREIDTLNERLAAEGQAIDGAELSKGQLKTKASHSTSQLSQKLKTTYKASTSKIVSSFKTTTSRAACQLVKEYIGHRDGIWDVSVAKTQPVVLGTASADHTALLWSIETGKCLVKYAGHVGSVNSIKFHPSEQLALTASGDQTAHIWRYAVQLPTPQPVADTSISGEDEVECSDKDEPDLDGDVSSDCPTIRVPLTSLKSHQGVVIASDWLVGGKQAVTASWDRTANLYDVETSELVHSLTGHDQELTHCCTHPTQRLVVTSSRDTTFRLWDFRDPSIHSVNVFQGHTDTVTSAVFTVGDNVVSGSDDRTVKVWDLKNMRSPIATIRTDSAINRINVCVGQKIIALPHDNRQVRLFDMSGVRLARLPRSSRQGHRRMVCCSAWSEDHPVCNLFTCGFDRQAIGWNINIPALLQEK
log2 fold change (saracatinib): -0.094
log2 fold change (sotrastaurin): -0.01
log2 fold change (alvocidib): 0.207
log2 fold change (Tubastatin A): -0.019
log2 fold change [1]: -0.077
log2 fold change (defactinib): 0
log2 fold change (rucaparib): 0.064
log2 fold change [2]: -0.108
log2 fold change (encorafenib): 0.084
log2 fold change [3]: -0.007
log2 fold change [4]: 0.033
log2 fold change (filanesib): 0.117
log2 fold change (zotarolimus): -0.063
log2 fold change (idasanutlin): 0.081
log2 fold change (alisertib): -0.018
log2 fold change [5]: 0.034
log2 fold change (gefitinib): -0.006
log2 fold change [6]: -0.029
log2 fold change (lapatinib): 0.035
log2 fold change (pictilisib): 0.046

TRMT61A (UniProt Q96FX7)
UniProt Q96FX7, sequence (Q96FX7 whole entry, looked up): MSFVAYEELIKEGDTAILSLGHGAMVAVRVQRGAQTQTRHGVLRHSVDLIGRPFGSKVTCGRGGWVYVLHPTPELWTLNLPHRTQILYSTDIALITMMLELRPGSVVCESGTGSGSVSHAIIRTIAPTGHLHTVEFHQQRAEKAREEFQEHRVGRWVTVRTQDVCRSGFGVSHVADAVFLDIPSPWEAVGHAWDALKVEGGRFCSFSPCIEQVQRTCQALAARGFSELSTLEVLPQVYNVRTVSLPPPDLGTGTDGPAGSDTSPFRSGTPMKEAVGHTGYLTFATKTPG
log2 fold change (saracatinib): -0.018
log2 fold change (sotrastaurin): -0.002
log2 fold change (alvocidib): 0.134
log2 fold change (Tubastatin A): 0.08
log2 fold change [1]: -0.038
log2 fold change (defactinib): 0.138
log2 fold change (rucaparib): 0.286
log2 fold change [2]: 0.02
log2 fold change (encorafenib): -0.03
log2 fold change [3]: 0.039
log2 fold change [4]: 0.083
log2 fold change (filanesib): 0.136
log2 fold change (zotarolimus): 0.077
log2 fold change (idasanutlin): 0.025
log2 fold change (alisertib): -0.017
log2 fold change [5]: -0.192
log2 fold change (gefitinib): -0.051
log2 fold change [6]: -0.057
log2 fold change (lapatinib): 0.03
log2 fold change (pictilisib): -0.18

TNFRSF10A (UniProt O00220)
UniProt O00220, sequence (O00220 whole entry, looked up): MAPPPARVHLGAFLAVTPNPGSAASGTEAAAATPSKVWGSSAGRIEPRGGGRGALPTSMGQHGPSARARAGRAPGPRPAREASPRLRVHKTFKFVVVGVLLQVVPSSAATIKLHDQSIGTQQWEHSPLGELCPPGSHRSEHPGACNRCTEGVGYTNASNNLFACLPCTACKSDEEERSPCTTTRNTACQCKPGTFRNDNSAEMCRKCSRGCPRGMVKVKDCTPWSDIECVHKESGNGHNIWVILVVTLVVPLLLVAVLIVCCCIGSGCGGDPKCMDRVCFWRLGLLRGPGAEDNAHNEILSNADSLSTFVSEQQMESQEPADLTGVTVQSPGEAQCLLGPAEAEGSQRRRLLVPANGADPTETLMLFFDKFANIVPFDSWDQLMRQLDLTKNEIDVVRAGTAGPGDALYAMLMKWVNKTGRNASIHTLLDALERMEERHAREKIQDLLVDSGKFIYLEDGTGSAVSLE
log2 fold change (saracatinib): -0.038
log2 fold change (sotrastaurin): -0.012
log2 fold change (alvocidib): 0.02
log2 fold change (Tubastatin A): 0.04
log2 fold change [1]: -0.052
log2 fold change (defactinib): 0.039
log2 fold change (rucaparib): 0.017
log2 fold change [2]: 0.02
log2 fold change (encorafenib): 0.031
log2 fold change [3]: 0.056
log2 fold change [4]: -0.046
log2 fold change (filanesib): 0.028
log2 fold change (zotarolimus): -0.035
log2 fold change (idasanutlin): 0.058
log2 fold change (alisertib): -0.021
log2 fold change [5]: 0.024
log2 fold change (gefitinib): -0.012
log2 fold change [6]: -0.002
log2 fold change (lapatinib): -0.073
log2 fold change (pictilisib): 0.304 (active)

UBA6
log2 fold change (saracatinib): -0.006
log2 fold change (sotrastaurin): -0.125
log2 fold change (alvocidib): -0.08
log2 fold change (Tubastatin A): -0.047
log2 fold change [1]: 0.041
log2 fold change (defactinib): -0.089
log2 fold change (rucaparib): 0.024
log2 fold change [2]: 0.011
log2 fold change (encorafenib): 0.049
log2 fold change [3]: -0.032
log2 fold change [4]: 0.021
log2 fold change (filanesib): -0.01
log2 fold change (zotarolimus): 0.051
log2 fold change (idasanutlin): -0.016
log2 fold change (alisertib): -0.04
log2 fold change [5]: -0.031
log2 fold change (gefitinib): 0.029
log2 fold change [6]: -0.069
log2 fold change (lapatinib): 0.022
log2 fold change (pictilisib): 0.004

TMEM192 (UniProt Q8IY95)
UniProt Q8IY95, sequence (Q8IY95 whole entry, looked up): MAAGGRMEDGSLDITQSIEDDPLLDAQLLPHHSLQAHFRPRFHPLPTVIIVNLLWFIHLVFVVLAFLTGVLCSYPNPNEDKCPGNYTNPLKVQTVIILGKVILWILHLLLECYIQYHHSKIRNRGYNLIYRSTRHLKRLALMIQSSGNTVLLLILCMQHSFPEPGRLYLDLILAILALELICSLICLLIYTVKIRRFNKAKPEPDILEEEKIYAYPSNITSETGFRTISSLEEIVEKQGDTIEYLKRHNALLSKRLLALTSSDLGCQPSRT
log2 fold change (saracatinib): 0.092
log2 fold change (sotrastaurin): -0.028
log2 fold change (alvocidib): 0.001
log2 fold change (Tubastatin A): 0.035
log2 fold change [1]: 0.015
log2 fold change (defactinib): -0.016
log2 fold change (rucaparib): -0.01
log2 fold change [2]: -0.033
log2 fold change (encorafenib): -0.02
log2 fold change [3]: 0.036
log2 fold change [4]: -0.036
log2 fold change (filanesib): -0.162
log2 fold change (zotarolimus): -0.047
log2 fold change (idasanutlin): 0.037
log2 fold change (alisertib): -0.048
log2 fold change [5]: -0.009
log2 fold change (gefitinib): -0.047
log2 fold change [6]: 0.099
log2 fold change (lapatinib): -0.02
log2 fold change (pictilisib): 0.038

TXNRD1 (UniProt Q16881)
UniProt Q16881, sequence (Q16881 whole entry, looked up): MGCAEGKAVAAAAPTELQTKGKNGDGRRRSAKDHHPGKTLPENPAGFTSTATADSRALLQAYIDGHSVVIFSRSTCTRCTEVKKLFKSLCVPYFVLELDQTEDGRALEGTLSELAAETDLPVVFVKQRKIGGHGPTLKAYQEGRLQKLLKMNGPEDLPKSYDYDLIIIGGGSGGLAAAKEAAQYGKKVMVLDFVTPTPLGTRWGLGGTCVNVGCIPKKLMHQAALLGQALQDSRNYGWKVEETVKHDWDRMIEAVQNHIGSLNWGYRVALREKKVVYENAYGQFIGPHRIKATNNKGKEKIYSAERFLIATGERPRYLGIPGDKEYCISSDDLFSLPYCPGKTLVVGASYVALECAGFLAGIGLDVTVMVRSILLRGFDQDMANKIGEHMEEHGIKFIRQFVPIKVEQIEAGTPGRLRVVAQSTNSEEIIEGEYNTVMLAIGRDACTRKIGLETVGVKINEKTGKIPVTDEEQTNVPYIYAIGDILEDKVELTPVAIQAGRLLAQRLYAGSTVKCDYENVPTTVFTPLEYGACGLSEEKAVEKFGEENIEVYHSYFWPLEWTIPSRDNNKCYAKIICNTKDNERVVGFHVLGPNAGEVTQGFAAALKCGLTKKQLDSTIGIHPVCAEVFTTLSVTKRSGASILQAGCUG
log2 fold change (saracatinib): -0.012
log2 fold change (sotrastaurin): 0.058
log2 fold change (alvocidib): -0.05
log2 fold change (Tubastatin A): -0.001
log2 fold change [1]: 0.022
log2 fold change (defactinib): -0.015
log2 fold change (rucaparib): -0.113
log2 fold change [2]: 0.032
log2 fold change (encorafenib): -0.033
log2 fold change [3]: -0.001
log2 fold change [4]: 0.018
log2 fold change (filanesib): -0.101
log2 fold change (zotarolimus): 0.006
log2 fold change (idasanutlin): -0.144
log2 fold change (alisertib): -0.012
log2 fold change [5]: -0.023
log2 fold change (gefitinib): 0.026
log2 fold change [6]: 0.052
log2 fold change (lapatinib): -0.055
log2 fold change (pictilisib): 0.062

TTC4 (UniProt O95801)
UniProt O95801, sequence (O95801 whole entry, looked up): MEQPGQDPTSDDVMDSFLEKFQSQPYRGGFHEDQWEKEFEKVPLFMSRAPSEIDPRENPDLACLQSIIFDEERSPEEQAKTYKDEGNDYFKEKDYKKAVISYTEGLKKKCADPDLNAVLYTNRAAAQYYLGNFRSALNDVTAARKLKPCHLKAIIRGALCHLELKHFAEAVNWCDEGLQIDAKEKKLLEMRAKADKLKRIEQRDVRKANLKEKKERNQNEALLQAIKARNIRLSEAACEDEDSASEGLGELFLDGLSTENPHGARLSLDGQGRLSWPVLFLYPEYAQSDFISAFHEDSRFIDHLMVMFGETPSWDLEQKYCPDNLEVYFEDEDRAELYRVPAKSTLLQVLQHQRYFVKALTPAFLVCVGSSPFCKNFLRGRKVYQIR
log2 fold change (saracatinib): -0.09
log2 fold change (sotrastaurin): -0.11
log2 fold change (alvocidib): -0.146
log2 fold change (Tubastatin A): 0.055
log2 fold change [1]: 0.078
log2 fold change (defactinib): -0.169
log2 fold change (rucaparib): 0.04
log2 fold change [2]: 0.051
log2 fold change (encorafenib): 0.049
log2 fold change [3]: -0.055
log2 fold change [4]: 0.087
log2 fold change (filanesib): 0.004
log2 fold change (zotarolimus): 0.016
log2 fold change (idasanutlin): -0.003
log2 fold change (alisertib): 0.029
log2 fold change [5]: 0.054
log2 fold change (gefitinib): 0.032
log2 fold change [6]: -0.072
log2 fold change (lapatinib): -0.003
log2 fold change (pictilisib): -0.016

VRK2 (UniProt Q86Y07)
UniProt Q86Y07, sequence (Q86Y07 whole entry, looked up): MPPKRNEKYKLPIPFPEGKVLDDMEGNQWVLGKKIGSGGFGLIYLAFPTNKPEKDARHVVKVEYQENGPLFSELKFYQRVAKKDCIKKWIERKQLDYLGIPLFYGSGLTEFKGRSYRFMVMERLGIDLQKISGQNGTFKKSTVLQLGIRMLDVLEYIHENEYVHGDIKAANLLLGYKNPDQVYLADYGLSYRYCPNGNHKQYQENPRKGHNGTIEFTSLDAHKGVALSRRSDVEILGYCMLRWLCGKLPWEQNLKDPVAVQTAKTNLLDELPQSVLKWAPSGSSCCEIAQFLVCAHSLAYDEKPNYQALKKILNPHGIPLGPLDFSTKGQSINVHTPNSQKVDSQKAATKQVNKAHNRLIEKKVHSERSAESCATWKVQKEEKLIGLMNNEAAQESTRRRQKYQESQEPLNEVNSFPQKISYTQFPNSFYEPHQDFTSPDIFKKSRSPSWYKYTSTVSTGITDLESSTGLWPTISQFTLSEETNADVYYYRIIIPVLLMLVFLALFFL
log2 fold change (saracatinib): -0.036
log2 fold change (sotrastaurin): 0.075
log2 fold change (alvocidib): 0.4 (active)
log2 fold change (Tubastatin A): 0.014
log2 fold change [1]: -0.102
log2 fold change (defactinib): 0.106
log2 fold change (rucaparib): -0.039
log2 fold change [2]: -0.017
log2 fold change (encorafenib): -0.001
log2 fold change [3]: -0.092
log2 fold change [4]: -0.009
log2 fold change (filanesib): 0.075
log2 fold change (zotarolimus): 0
log2 fold change (idasanutlin): -0.066
log2 fold change (alisertib): 0.042
log2 fold change [5]: 0.003
log2 fold change (gefitinib): 0.018
log2 fold change [6]: -0.027
log2 fold change (lapatinib): -0.003
log2 fold change (pictilisib): -0.06

USP34 (UniProt Q70CQ2)
log2 fold change (saracatinib): 0.006
log2 fold change (sotrastaurin): -0.102
log2 fold change (alvocidib): -0.274
log2 fold change (Tubastatin A): 0.069
log2 fold change [1]: -0.049
log2 fold change (defactinib): -0.164
log2 fold change (rucaparib): -0.055
log2 fold change [2]: -0.015
log2 fold change (encorafenib): 0.08
log2 fold change [3]: 0.002
log2 fold change [4]: 0.021
log2 fold change (filanesib): 0.011
log2 fold change (zotarolimus): -0.03
log2 fold change (idasanutlin): -0.239
log2 fold change (alisertib): 0.021
log2 fold change [5]: 0
log2 fold change (gefitinib): -0.024
log2 fold change [6]: -0.073
log2 fold change (lapatinib): 0.011
log2 fold change (pictilisib): 0.135

XRCC6 (UniProt P12956)
UniProt P12956, sequence (P12956 whole entry, looked up): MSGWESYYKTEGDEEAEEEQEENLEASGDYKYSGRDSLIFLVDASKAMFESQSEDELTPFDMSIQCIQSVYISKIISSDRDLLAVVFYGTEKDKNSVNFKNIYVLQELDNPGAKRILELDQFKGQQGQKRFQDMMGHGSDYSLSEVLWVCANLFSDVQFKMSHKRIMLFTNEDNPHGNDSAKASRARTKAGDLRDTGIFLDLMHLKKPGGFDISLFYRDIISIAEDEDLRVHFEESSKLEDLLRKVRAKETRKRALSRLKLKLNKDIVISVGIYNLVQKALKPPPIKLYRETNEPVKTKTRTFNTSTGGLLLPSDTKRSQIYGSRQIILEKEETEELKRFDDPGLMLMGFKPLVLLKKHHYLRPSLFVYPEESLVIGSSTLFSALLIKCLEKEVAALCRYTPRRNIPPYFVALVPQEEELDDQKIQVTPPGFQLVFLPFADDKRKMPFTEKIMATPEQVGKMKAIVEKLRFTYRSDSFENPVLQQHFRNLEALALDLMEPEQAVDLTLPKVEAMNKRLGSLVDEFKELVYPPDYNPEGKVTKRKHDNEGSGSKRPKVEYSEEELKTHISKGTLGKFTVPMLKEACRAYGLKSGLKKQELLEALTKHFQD
log2 fold change (saracatinib): -0.013
log2 fold change (sotrastaurin): -0.114
log2 fold change (alvocidib): -0.187
log2 fold change (Tubastatin A): 0.099
log2 fold change [1]: -0.047
log2 fold change (defactinib): -0.264 (active)
log2 fold change (rucaparib): -0.007
log2 fold change [2]: -0.015
log2 fold change (encorafenib): 0.048
log2 fold change [3]: -0.041
log2 fold change [4]: 0.006
log2 fold change (filanesib): -0.021
log2 fold change (zotarolimus): 0.058
log2 fold change (idasanutlin): -0.059
log2 fold change (alisertib): -0.014
log2 fold change [5]: -0.097
log2 fold change (gefitinib): -0.01
log2 fold change [6]: -0.008
log2 fold change (lapatinib): 0.013
log2 fold change (pictilisib): -0.024
